Values joined by “and” are separate entries in the source; they are usually repeats but may differ in a detail not shown here. Equal values may be shown once. Inconclusive results are not listed. A structure can be active in one record and inactive in another. Active and inactive are the calls of the source. How the source made its calls, unless noted: active means hit-call score of the fitted dose curve at least 0.9, where 1 is the maximum; inconclusive means response in the unintended direction; inactive means score below 0.9.
What was measured:
[1] = Tanguay_ZF_120hpf_SWIM_legacy: (Legacy) Oregon State University Tanguay Lab 120 Hour Post-fertilization zebrafish Assay for Swim Bladder Malformation (AID 2283654);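 further: swim bladder malformation in each larva scored yes or no under brightfield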
Summary of the method: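 Scoring is binary for swim bladder defects at 120 hpf, by brightfield inspection of zebrafish larvae. Embryos were exposed singly from 6 hpf after pronase dechorionation, at 28C with 0.64% DMSO; mortality excluded scoring.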

[2] = Tanguay_ZF_120hpf_NC_legacy: (Legacy) Oregon State University Tanguay Lab 120 Hour Post-fertilization zebrafish Assay for Notochord and Tail Malformation (AID 2283656)
Summary of the method: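 Binary scoring of notochord distortion by brightfield microscopy; embryos dying were not scored. Wild-type Tropical 5D embryos, chorion removed, exposed singly and statically from 6 to 120 hpf, 28C, sealed, 0.64% DMSO.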

[3] = read-out: Broad substrate specificity ATP-binding cassette transporter ABCG2 (Homo sapiens) (UniProt Q9UNQ0); assay: CLD_ABCG2_6hr: CellzDirect (CLD) Gene Expression Assay for ABC Transporter (ABCG2) at 6 hours (AID 2283660)
Summary of the method: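 ABCG2 mRNA induction measured by qNPA chemiluminescence in human primary hepatocyte cultures, 6 h post-dose. Chemicals tested at several concentrations against a 0.2% DMSO vehicle; positive-direction fit relative to DMSO.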

[4] = read-out: xenobiotic metabolism (CYP1A1), CYP1A1 (gene 1543); assay: CLD_CYP1A1_6hr: CellzDirect (CLD) Gene Expression Assay for xenobiotic metabolism (CYP1A1) at 6 hours (AID 2283661);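 on AC50: potency for transcript induction above DMSO vehicle baseline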
Summary of the method: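 Read-out 6 h post-dose: qNPA chemiluminescent quantitation of transcript induction against 0.2% DMSO. Cells were cultured primary human hepatocytes from two separate donor preparations; phase-contrast morphology annotated apparent cytotoxicity.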

[5] = read-out: xenobiotic metabolism (CYP1A2), CYP1A2 (gene 1544); assay: CLD_CYP1A2_6hr: CellzDirect (CLD) Gene Expression Assay for xenobiotic metabolism (CYP1A2) at 6 hours (AID 2283663);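 on AC50: potency is for induction meaning a rise in mRNA above DMSO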
Summary of the method: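 mRNA levels quantified by quantitative nuclease protection assay with chemiluminescence, 6 h after dosing human primary hepatocyte cultures (two donors) across several concentrations, vehicle 0.2% DMSO. Induction fitted upward versus DMSO; phase-contrast cytotoxicity annotated.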

[6] = Tanguay_ZF_120hpf_TRUN_legacy: (Legacy) Oregon State University Tanguay Lab 120 Hour Post-fertilization zebrafish Assay for Truncated Body (AID 2283655)
Summary of the method: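 Binary presence/absence of truncated body is recorded at 120 hpf by brightfield, with non-mortality endpoints skipped after death. Exposure is static from 6 hpf in sealed dark plates at 28C, using dechorionated wild-type zebrafish, 0.64% DMSO.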

[7] = read-out: solute carrier (SLC22A6), SLC22A6 (gene 9356); assay: LTEA_HepaRG_SLC22A6: Life Technologies and Expression Analysis (LTEA) Assay for solute carrier (SLC22A6) using HepaRG (AID 2283653; active means hit-call score of the fitted dose curve at least 0.9, where 1 is the maximum; inactive means score below 0.9); details: mRNA level, 48 h; actives raise or lower the signal
Summary of the method: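 SLC22A6 transcript was measured by TaqMan qRT-PCR, normalized to three housekeeping genes, after 48 h duplicate exposure of HepaRG cells (100 uM top, half-log steps, 0.5% DMSO); bidirectional fit against vehicle.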

[8] = read-out: solute carrier (SLC10A1), SLC10A1 (gene 6554); assay: LTEA_HepaRG_SLC10A1: Life Technologies and Expression Analysis (LTEA) Assay for solute carrier (SLC10A1) using HepaRG (AID 2283657; active means hit-call score of the fitted dose curve at least 0.9, where 1 is the maximum; inactive means score below 0.9); details: mRNA level, 48 h; actives raise or lower the signal
Summary of the method: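 SLC10A1 transcript measured by TaqMan qRT-PCR, housekeeping-normalised, after 48 h chemical treatment of human HepaRG cells. Eight concentrations (half-log, max 100 uM, 0.5% DMSO vehicle) in duplicate; fitted bidirectionally against DMSO baseline.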

[9] = read-out: matrix metalloproteinase-1 (MMP1), MMP1 (gene 4312); assay: LTEA_HepaRG_MMP1: Life Technologies and Expression Analysis (LTEA) Assay for matrix metalloproteinase-1 (MMP1) using HepaRG (AID 2283658; active means hit-call score of the fitted dose curve at least 0.9, where 1 is the maximum; inactive means score below 0.9); details: mRNA level, 48 h; actives raise or lower the signal
Summary of the method: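 qRT-PCR (TaqMan, Fluidigm arrays) of MMP1 transcript, normalized against three housekeeping genes and fitted in both directions relative to 0.5% DMSO vehicle. Human HepaRG cultures received duplicate 48 h exposures across 8 points, highest 100 uM with half-log steps.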

[10] = tested on: Thyroperoxidase (TPO), gene 54314; assay: CCTE_Simmons_AUR_rTPO: CCTE's Amplex UltraRed Assay for Thyroperoxidase (TPO) Inhibition, Simmons Lab (AID 2283662);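 further: potency for loss of signal meaning inhibition of peroxidase activity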
Summary of the method: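 Cell-free peroxidase activity assay using rat thyroid gland microsomes with excess H2O2 (300 uM) and 25 uM Amplex UltraRed. Compounds tested from 5 nM to 87.5 uM; fluorescence measured after 30 min at 37C, analysed relative to DMSO baseline.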

Measured: AC50

Broad substrate specificity ATP-binding cassette transporter ABCG2 (Homo sapiens), sequence (Q9UNQ0 whole entry, looked up): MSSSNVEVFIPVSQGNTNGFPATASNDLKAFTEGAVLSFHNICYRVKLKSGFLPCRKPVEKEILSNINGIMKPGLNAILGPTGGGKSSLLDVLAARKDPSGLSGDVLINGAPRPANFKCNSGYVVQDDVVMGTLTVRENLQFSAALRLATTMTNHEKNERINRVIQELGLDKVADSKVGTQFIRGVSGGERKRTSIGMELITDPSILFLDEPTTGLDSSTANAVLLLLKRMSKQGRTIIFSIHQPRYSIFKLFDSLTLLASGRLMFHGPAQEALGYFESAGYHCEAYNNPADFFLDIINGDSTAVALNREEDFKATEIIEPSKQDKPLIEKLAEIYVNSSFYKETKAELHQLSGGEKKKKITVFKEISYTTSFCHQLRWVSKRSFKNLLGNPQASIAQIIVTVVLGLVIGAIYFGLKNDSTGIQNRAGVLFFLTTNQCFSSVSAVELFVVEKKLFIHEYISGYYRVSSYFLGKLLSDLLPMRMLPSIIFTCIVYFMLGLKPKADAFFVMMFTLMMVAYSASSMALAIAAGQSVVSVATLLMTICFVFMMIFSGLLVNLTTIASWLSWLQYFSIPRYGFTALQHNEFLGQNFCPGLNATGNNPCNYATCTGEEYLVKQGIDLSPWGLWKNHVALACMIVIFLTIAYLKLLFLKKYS

c1ccc(Nc2ccccc2)cc1
active: [4] 3.97 µM
inactive: [1] | [2] | [3] | [5]

CC(=O)S[C@@H]1CC2=CC(=O)CC[C@]2(C)[C@H]2CC[C@@]3(C)[C@@H](CC[C@@]34CCC(=O)O4)[C@H]12
inactive: [6] | [2]

CCCCCCC(C)OC(=O)COc1nc(F)c(Cl)c(N)c1Cl (configuration not stated)
not listed: [1] | [6] | [10]
inactive: all other assays above

N#CSCSc1nc2ccccc2s1
active: [8] 83.6 µM | [10] 2.57 µM
not listed: [1]
inactive: all other assays above

CCSC(=O)N(CC(C)C)CC(C)C
inactive: [6] | [2] | [3] | [4] | [5]

CN(C)C(=O)Nc1ccc(Cl)c(Cl)c1
active: [8] 52.8 µM | [4] 3.97 µM | [10] 36.6 µM | [5] 3.05 µM
inactive: [7] | [2] | [9]

CCCCOCCOCCOCc1cc2c(cc1CCC)OCO2
inactive: [7] | [2] | [9] | [3]
active: [6] 48 µM | [8] 67.7 µM | [4] 4.17 µM | [10] 34.2 µM | [5] 5.75 µM

COC(=O)c1ccc(I)cc1S(=O)(=O)NC(=O)Nc1nc(C)nc(OC)n1
inactive: [1] | [6] | [2] | [3] | [4] | [5]

CCCN(CCC)c1c([N+](=O)[O-])cc(C(F)(F)F)c(N)c1[N+](=O)[O-]
active: [4] 3 µM
inactive: [1] | [5]

CCOC(=O)c1ccc(O)cc1
inactive: [6] | [2]

O=C(O)c1ccccc1
inactive: [7] | [6] | [2] | [8] | [9]

CCN(CC)C(=O)c1cccc(C)c1
inactive: [1] | [6] | [2] | [3] | [4] | [5]

COC(=O)c1ccccc1C(=O)O
not listed: [1] | [10]
inactive: all other assays above

CC(=O)[C@H]1CC[C@H]2[C@@H]3CCC4=CC(=O)CC[C@]4(C)[C@H]3CC[C@]12C
inactive: [6]

CCNc1nc(N)nc(Cl)n1
inactive: [6] | [2] | [3] | [4] | [5]

CCCCC(CC)COC(=O)c1ccccc1C(=O)O (configuration not stated)
active: [4] 0.0637 µM
inactive: [6] | [2] | [3] | [5]

CCN(Cc1c(F)cccc1Cl)c1c([N+](=O)[O-])cc(C(F)(F)F)cc1[N+](=O)[O-]
inactive: [1] | [6] | [2]
active: [4] 1.9 µM | [5] 1.74 µM

CC1(C)C(C=C(Cl)Cl)C1C(=O)OCc1cccc(Oc2ccccc2)c1 (configuration not stated)
inactive: [6] | [2] | [3] | [4] | [5]

S=C([S-])NCCNC(=S)[S-].[Mn+2]
inactive: [7] | [6] | [2] | [9] | [5]
active: [8] 9.93 µM | [10] 12.6 µM

CC(C)CCCCCCc1ccc(O)cc1
inactive: [1] | [6] | [2]
active: [10] 20.6 µM

C[C@]12C[C@H](O)[C@H]3[C@@H](CCC4=CC(=O)CC[C@@]43C)[C@@H]1CC[C@@H]2C(=O)CO
inactive: [6] | [2]

CC(C)(c1ccc(O)cc1)c1ccc(O)cc1
active: [6] 25.9 µM and 43.8 µM | [4] 0.00719 µM
inactive: [6] | [2] | [3] | [5]

O=C(Nc1ccc([N+](=O)[O-])cc1Cl)c1cc(Cl)ccc1O
inactive: [6] | [2] | [3]
active: [4] 0.218 µM | [10] 3.56 µM | [5] 0.163 µM

CCOC(=O)C(C)Oc1ccc(Oc2cnc3cc(Cl)ccc3n2)cc1 (configuration not stated)
inactive: [1] | [6] | [2] | [3] | [5]

C[C@]12CC[C@@H]3c4ccc(O)cc4C[C@@H](CCCCCCCCCS(=O)CCCC(F)(F)C(F)(F)F)[C@H]3[C@@H]1CC[C@@H]2O (some centres not stated)
inactive: [6]

O=C(c1ccccc1)C1CCCCC1
inactive: [6] | [2]

S=C(S)NCCNC(=S)S.[Mn+2].[S-]C([S-])=NCCN=C([S-])[S-].[Zn+2]
active: [8] 1.74 µM | [4] 1.45 µM | [5] 2.75 µM
inactive: [7] | [6] | [2] | [3]

COCCO
not listed: [1] | [4] | [10]
inactive: all other assays above

CCC(C)OC(=O)N1CCCCC1CCO (configuration not stated)
inactive: [1] | [6] | [2] | [3] | [4] | [5]

C=CCOC(Cn1ccnc1)c1ccc(Cl)cc1Cl (configuration not stated)
inactive: [6] | [2] | [3]
active: [4] 0.0861 µM

— PubChem BioAssay (EPA / NIEHS)
